Experimental data reported in PubChem BioAssay (NCATS).
Inconclusive results are not listed. Activity calls are given as the source filed them. Calls follow the shape of the dose curve; as a rule, active = well fitted curve in the direction sought with a large enough effect; inconclusive = small, poorly fitted or top-dose-only effect, or another doubt; inactive = no such curve, though single readings can be large; an effect the other way counts as inactive or inconclusive.

What was measured:
[1] = qHTS of pediatric cancer cell lines to identify multiple opportunities for drug repurposing: Primary screen for NB-EBc1 cells (AID 1347095)
Outline: (§1)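 Cells seeded at 500-1,000 cells/well in growth media, rested 5 hours at 37 degrees C, 5% CO2, then dosed; MIPE compounds at 11-point (from 0.78 nM) and NPC at 8-point (from 0.59 nM) final concentrations. Viability by CellTiter-Glo luminescence after 48 hours.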

[2] = qHTS of pediatric cancer cell lines to identify multiple opportunities for drug repurposing: Primary screen for U-2 OS cells (AID 1347096); also: nearly all actives have a fitted effect of over 50% in size
Outline: (§2)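 Viability after 48 h compound treatment at 37C, 500-1,000 cells/well, read as ATP luminescence with CellTiter-Glo. Primary screens used 11-point (MIPE, 0.78 nM-46 µM) or 8-point (NPC, 0.59 nM-46 µM) final concentrations; follow-up screens used 11-point dilutions.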

[3] = qHTS of pediatric cancer cell lines to identify multiple opportunities for drug repurposing: Primary screen for Saos-2 cells (AID 1347097); also: nearly all actives have a fitted effect of over 40% in size
Outline: as §1

[4] = qHTS of pediatric cancer cell lines to identify multiple opportunities for drug repurposing: Primary screen for SK-N-SH cells (AID 1347098);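 also: DMSO served as neutral control and bortezomib at 2.3 µM as positive control; nearly all actives have a fitted effect of over 65% in size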
Outline: (§3)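 Cells (500-1,000/well) rested 5 h, then received compounds for 48 h; metabolically active cells were measured by CellTiter-Glo luminescence. Final concentrations spanned up to 46 µM (MIPE, 11-point) or 0.59 nM-46 µM (NPC, 8-point) in primary screens, 11-point in follow-ups.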

[5] = qHTS of pediatric cancer cell lines to identify multiple opportunities for drug repurposing: Primary screen for NB1643 cells (AID 1347099); also: nearly all actives have a fitted effect of over 50% in size
Outline: as §1

[6] = qHTS of pediatric cancer cell lines to identify multiple opportunities for drug repurposing: Primary screen for LAN-5 cells (AID 1347100)
Outline: as §2

[7] = qHTS of pediatric cancer cell lines to identify multiple opportunities for drug repurposing: Primary screen for BT-12 cells (AID 1347101); also: nearly all actives have a fitted effect of over 25% in size
Outline: as §3

[8] = qHTS of pediatric cancer cell lines to identify multiple opportunities for drug repurposing: Primary screen for Rh18 cells (AID 1347102); also: nearly all actives have a fitted effect of over 65% in size
Outline: as §2

[9] = qHTS of pediatric cancer cell lines to identify multiple opportunities for drug repurposing: Primary screen for RD cells (AID 1347104); also: nearly all actives have a fitted effect of over 55% in size
Outline: as §1

[10] = qHTS of pediatric cancer cell lines to identify multiple opportunities for drug repurposing: Primary screen for MG 63 (6-TG R) cells (AID 1347105); also: nearly all actives have a fitted effect of over 50% in size
Outline: as §1

[11] = qHTS of pediatric cancer cell lines to identify multiple opportunities for drug repurposing: Primary screen for control Hh wild type fibroblast cells (AID 1347106);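 also: series mostly up to about 46 µM; a drop in luminescence marks cytotoxicity and a rise apparent proliferation; nearly all actives have a fitted effect of over 55% in size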
Outline: as §2

[12] = qHTS of pediatric cancer cell lines to identify multiple opportunities for drug repurposing: Primary screen for Rh30 cells (AID 1347107); also: series mostly up to about 46 µM; nearly all actives have a fitted effect of over 75% in size
Outline: as §2

[13] = qHTS of pediatric cancer cell lines to identify multiple opportunities for drug repurposing: Primary screen for Rh41 cells (AID 1347108);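 also: series mostly up to about 46 µM; luminescence drop marks cytotoxic hits; nearly all actives have a fitted effect of over 70% in size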
Outline: as §1

[14] = qHTS of pediatric cancer cell lines to identify multiple opportunities for drug repurposing: Primary screen for OHS-50 cells (AID 1347103); also: nearly all actives have a fitted effect of over 40% in size
Outline: as §3

Measured: Potency

NS(=O)(=O)c1cc(C(=O)NN2C[C@H]3[C@H]4CCC(C4)[C@H]3C2)ccc1Cl
not listed: [14]
inactive: all other assays above

CN1Cc2cc(C(=O)N3CCC(C4CCNCC4)CC3)ccc2NC(CC(=O)O)C1=O (centres undefined)
not listed: [8]
inactive: all other assays above

CCN(CC)CCN
not listed: [7]
inactive: all other assays above

O=C1Nc2cc(Cl)ccc2Oc2ccccc21
not listed: [10] | [14]
inactive: all other assays above

CC(C)(C)C(O)/C=C/c1ccc2c(c1)OCO2 (centres undefined)
not listed: [14]
inactive: all other assays above

CN1C(CSCC(F)(F)F)Nc2cc(Cl)c(S(N)(=O)=O)cc2S1(=O)=O (centres undefined)
not listed: [14]
inactive: all other assays above

CCOc1ncc(F)c(=O)[nH]1
not listed: [8] | [12] | [13]
inactive: all other assays above

O=C(OCCN1CCOCC1)c1cccnc1Nc1cccc(C(F)(F)F)c1
not listed: [14]
inactive: all other assays above

COc1ccc2c(c1)CCCC2=O
not listed: [8]
inactive: all other assays above
